The values that follow come from the supplement of paper PMC6555819.

In the test the test system is RARa:RXR (NR concentration 270 nM, RXRa partner concentration 90 nM). As to the kind of experiment: PBM binding z-score (relative to random genomic background probes); higher = stronger binding; sequences stand for … in GC…GCGATTGACAGCGTAGAATGAAGG
An outline of the steps:
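Custom Agilent 4×180K protein-binding microarrays carried double-stranded probes, each with a 34-nt variable region. These regions held direct-repeat seeds, single-nucleotide variants, half-site ablations and random human genomic background sequences. Ligand-free nuclear receptor dimers were incubated on the arrays for 1 h, antibodies against each partner (one per run) detected binding, and scanned fluorescence was regression-normalized. Binding z-scores take the random background probes as reference.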
Turning to CGAACGAGGTCATTGACAGGACAGTGAATAGTAA, the PBM binding z-score worked out at 5.46.

For the sequence TCTAGTTGGTCACGGAGGGCACACACGACGGGTA, the PBM binding z-score amounted to 1.01.

AGAATGAGGTCATTAAGATCAGGGAATTGCGGTC had a PBM binding z-score of 5.31. Under CGCACTAGGTCATCCAGGACAGTGAATACATTGA stands 2.65; under TAGCCTAGGTCATGCGGCCCAGTATAGTGTCGGC, 2.1. Under GATACAGGGTCAGCTACAGGCCAGAGTATGGAAA stands 3.3; under ATCGAAAGGTCGACGCGGTGAGTATACACCGTTT, 3. The same measure for CCTGCTAGGTCATGGTCAGCGAATCTACAGTATG: 2.26; for GCTGCTAGGTCAACTGATGGTCACCTAAAGCTCG: 3.26. CCGACTGGGGCAAGGTCACCATAACGCACAGCCA showed a PBM binding z-score of 3.76.

As to TCTCGGAGGACACCAAAGGTCAGAGCTCGACATC, the PBM binding z-score is 4.86. Under AGTCAAAGTGCATCTAGGTAACGTAAGATATGCT stands 0.595; under CCTACTGGGCCAAAAAGTTCATTGATGCCGATAA, 1.23.

In turn, ATTTGTAGGTTACATCCGGGTCATTCAGGCTATG gave a PBM binding z-score of 4.19. The same measure for CGAACTAGGTCACCCAGGACAGTGAATACATTGA: 2.54; for CGTCCGAGGTCATAGGAGGTCAGTGAAGACAGAT: 6.7; for CCTAGTTGTTCAGGAGGTCACACACCGGATATGA: 4.4. Under CGAACTACGTCATCCAGGACAGTGAATACATTGA stands 0.358; under AATAAAGGGTCATCGTAGGCCAGAGTACGCACAG, 5.67; under CGTCAAAGTCCAAGGTAACGTAACAGAAAGCAGC, 0.165. The same measure for TAGCCTAGGTCATACAGGGGCCAGTATAGAAAGC: 3.56; for CGAACAAGGTCATTGACAGGACAGTGAATAGTAA: 4.28. In turn, ATATGTAGGTTAGCTGGGGTCATTCACACTAGGC had a PBM binding z-score of 5.41. The same measure for CGTCCAAGGACAATGCTAGGTCAGTGAAAGCATT: 0.502; for CGAACGAGGTCATGAGTTGATAGCAAATGCCGAT: 5.48; for AGAATGAGGTCAAGATCAGGGAAACAGAATACAT: 5.28.

CGTCCAAGGTTAAGGTCAGTGAAAGAGACTCGAA showed a PBM binding z-score of 3.56.

The sequence CATACAGGGTCGGCTAGGCCAGAGTAGGGACGGC came in with a PBM binding z-score of 0.408. The same measure for CCTACTGGGCCAAAGAGGTCATTGATGCCGATAA: 4.39.

ATATGTAGGTTAGGGTCAGTCAGAAAGTAGGGAA had a PBM binding z-score of 3.41. In turn, AGTCAAAGTTTATCTAGGTAACGTAAGATATGCT gave a PBM binding z-score of 0.503. Under TAGCCTAGGTCATGCGGGACAGTATAGTGTCGGC stands 2.58.

ACTTAAGGGTCAACGAGGTTATAGCACGCGTATA gave a PBM binding z-score of 6.74. The same measure for TAGCCTAGTTCATTCAGGGGCCAGTATAGAAAGC: 0.991; for CGAACAAGGTCATCCAGGACAGTGAATACATTGA: 5.39. The same measure for CGTCCGAGGTCAAGGTCAGTGAAAGAGACTCGAA: 6.15. The sequence TAGCCGAGGTCATTCAGGGGCCAGTATAGAAAGC returned a PBM binding z-score of 6.51. Under CCTACTCGGCCAAAAAGGTCATTGATGCCGATAA stands 4.83; under CCTTACGGGTCCCTCCAGGTTATAGCATCGGAGT, 0.181. Under AACGAAAGGTCGAAGGTGAGTATACCCACCCGAA stands 4.48.
